Bioassay records: PubChem, University of Kansas High Throughput Screening Laboratory
Pf apPOL block: Pf-apPOL DNA polymerase inhibition. Recombinant Pf-apPOL, molecular beacon fluorescence, 1.5 h. inhibition, % at 10 µM. 0.25% of 210,000 active
mHTT CaM bind: mHTT-calmodulin interaction abrogation; inhibition, % at 15 µM; 3.6% of 190,000 active; AlphaScreen His-mHTT/GST-CaM binding, luminescence; P42858; AID 1671202;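 also: 0% = both proteins with DMSO and 100% = one protein alone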
* = called active by the depositor; · = no result given. Only a selection was taken, and hits are over-represented in it overall. Rule as the data show it: active = inhibition above about 50%; inactive = the rest.

SMILES | Pf apPOL block | mHTT CaM bind
O=C(c1cccs1)N1CCCC(OCc2ccc(C(F)(F)F)cc2)C1 (centres undefined) | -1.7 | 50.6*
COc1ccc(Cl)cc1NC(=O)N1CCN(Cc2nc(-c3ccco3)cs2)CC1 | 6.9 | 63.6*
O=C(Nc1ccc2nc(-c3ccco3)c(-c3ccco3)nc2c1)N1CCSCC1 | 2.2 | 83.7*
COc1ccc(NC(=O)C(NC(=O)/C=C/c2ccc3c(c2)OCO3)c2ccc(C)cc2)cc1 (centres undefined) | 3.0 | -4.0
CCC1(CC)OC(c2ccc(F)cc2)Nc2ccccc21 (centres undefined) | 14.2 | -19.0
O=C(c1cccc(Cl)c1)N1CCCN(Cc2noc(-c3ccccc3)n2)CC1 | -2.0 | 5.6
Cc1cccc2c(C(N)=O)cc(-c3ccccc3)nc12 | -1.1 | 3.3
COCOCCn1cc(CN2CCS(=O)(=O)N(Cc3ccc(-c4ccc(Cl)nc4)cc3)C(CC(C)C)C2=O)nn1 (centres undefined) | -26.8 | 25.8
O=C(NC1CC2CC1N(C(=O)c1ccc3c(c1)OCO3)C2)c1cccs1 (centres undefined) | -4.6 | 3.8
Oc1c(C(Nc2ccc(F)cc2)c2ccncc2)ccc2cccnc12 (centres undefined) | -2.9 | 100.0*
Cn1c2c(c3ccccc31)CN(C(=O)c1cccs1)CC2 | 13.3 | 100.0*
O=C(c1ccc(-c2ccccc2)cc1)N1CCN(C(=O)c2cccnc2)CC1 | -8.2 | 8.9
Cc1ccc(-c2nc3c4c5c(sc4ncn3n2)CCCC5)cc1 | 8.1 | -2.0
COc1ccc(C2=NN(C(=O)CN3CCN(C)CC3)C(c3cccc(F)c3)C2)cc1 (centres undefined) | -1.4 | 53.8*
O=C(Nc1cc(C(F)(F)F)cc(C(F)(F)F)c1)C(c1ccccc1)C1CCCC1 (centres undefined) | -1.4 | ·
COc1cc(C2CC(=O)Nc3n[nH]c(-c4ccccc4)c32)cc(OC)c1OC (centres undefined) | -4.9 | 100.0*
O=C(COc1ccccc1F)N1CCC2(CC1)OCCS2 | 5.7 | -8.4
COc1cc(/C=C2\C(=O)Nc3ccc(Br)cc32)cc([N+](=O)[O-])c1O | 0.5 | 96.0*
COc1ccc(C(NC(C)=O)c2ccc3cccnc3c2O)cc1OC (centres undefined) | -24.2 | 100.0*
O=C(CC(c1ccccc1)c1ccccc1)NCCn1nc(-c2ccco2)ccc1=O | 32.5 | 69.4*
O=C(c1nnn(-c2ccccc2)c1-c1ccco1)N1CCOCC1 | -3.8 | -6.8
O=C(Nc1ccc(F)cc1)N1CCN(C(C(=O)N2CCCCC2)C2CCCC2)CC1 (centres undefined) | -1.7 | -3.7
O=C(Cn1c2c(c3ccccc31)CCC2)Nc1cc(F)ccc1F | -1.7 | 76.2*
COc1ccc(Cl)cc1-c1nc(C=Nc2cc(C)on2)c(O)o1 | -0.1 | 16.0
COc1ccc(NC(=O)CN(c2cc(Cl)ccc2Cl)S(C)(=O)=O)cc1OC | -0.9 | 8.7
SMILES | Pf apPOL block | mHTT CaM bind
Cc1ccc(C(=O)N2CCC(n3c(-c4ccoc4)nc4cccnc43)C2)cc1F (centres undefined) | 1.9 | 21.2
CCOc1cc(/C=C2\SC(=N)N(c3nccs3)C2=O)ccc1OCCN1CCOCC1 | -3.2 | 51.0*
O=C(Nc1ccccc1)C1CCCN(c2ncnc3c2nc2n3CCCCC2)C1 (centres undefined) | -3.2 | 16.1
O=C(Nc1nnc(-c2ccc3c(c2)OCO3)s1)c1ccc2c(c1)OCO2 | -2.1 | -1.0
Cc1nc2c(c(N3CCSCC3)n1)CCC2 | -8.3 | -4.2
Cc1[nH]c2c(c1C)C(=O)CC(C)(C)C2 | · | 68.0*
Cc1cc(NC(=O)c2noc3c2CCCCC3)nn1Cc1ccc(Cl)cc1 | -4.2 | -8.2
O=C(O)c1cc(N2C(=O)/C(=C/c3ccc([N+](=O)[O-])cc3)C=C2c2ccccc2)ccc1O | -4.4 | 88.0*
Cc1ccc(NC(=O)c2cccnc2-c2ccsc2)c(C)c1 | 1.4 | 0.9
COc1cccc(CNC(=O)c2cc3c(n2C)CCN(Cc2cccc(OC)c2)C3)c1 | -4.3 | 59.2*
O=C(Nc1cccc([N+](=O)[O-])c1)C(=O)NC1CC1 | -3.0 | 3.9
CCCc1ccc(S(=O)(=O)NCCC2CCN(C(=O)c3ccccc3)CC2)cc1 | 0.3 | 45.9
COc1ccc2c(=O)oc3c(OC)cc(CCN(C)C)c4c(=O)oc1c2c34 | -2.9 | ·
Cn1c(C(=O)NC2CC2)cc2c1CCN(Cc1cccc(F)c1)C2 | -4.1 | 25.7
Cc1cc(N2CCOCC2)nc2ccc(NC(=O)/C=C/c3ccccc3Cl)cc12 | -3.0 | 38.0
COc1ccc(NC(=O)c2ccc(C(C)C)cc2)c(OC)c1 | -10.5 | -10.9
CC(=O)Nc1ccc(S(=O)(=O)Nc2ccc(F)c(Cl)c2)cc1 | -0.5 | 2.7
COc1cc(/C=C2\NC(=O)NC2=O)cc(Cl)c1OCc1cccc(C(=O)O)c1 | -3.5 | 6.0
O=C(NCCc1ccccc1)N1CC2CC(NS(=O)(=O)c3cccs3)C1C2 (centres undefined) | -4.7 | 1.7
Cc1cccnc1Nc1nc(-c2ccc(O)c(O)c2)cs1 | -3.0 | 62.0*
CC(=O)Nc1ccc(N=Cc2nc(-c3ccc(Cl)cc3)oc2O)cc1 | -1.1 | -11.0
